High-throughput results: PubChem BioAssay, National Center for Advancing Translational Sciences (NCATS)
Sampled rows, rich in hits. Any-hit rate of the full collection: about 1.5%.
FEN1 inh: human FEN1 inhibition; P39748; Recombinant FEN1 flap cleavage, fluorescence, 15 min; Potency, µM (titrated, usually from 114 µM), for inactives: top-dose activity change, negative = inhibition, most hits filed as inhibitors; 0.35% of 390,000 active; AID 588795; note: potency is the fitted concentration of half-maximal effect; nearly all actives have a fitted effect of over 65% in size
Target sequence (P39748 whole entry, looked up): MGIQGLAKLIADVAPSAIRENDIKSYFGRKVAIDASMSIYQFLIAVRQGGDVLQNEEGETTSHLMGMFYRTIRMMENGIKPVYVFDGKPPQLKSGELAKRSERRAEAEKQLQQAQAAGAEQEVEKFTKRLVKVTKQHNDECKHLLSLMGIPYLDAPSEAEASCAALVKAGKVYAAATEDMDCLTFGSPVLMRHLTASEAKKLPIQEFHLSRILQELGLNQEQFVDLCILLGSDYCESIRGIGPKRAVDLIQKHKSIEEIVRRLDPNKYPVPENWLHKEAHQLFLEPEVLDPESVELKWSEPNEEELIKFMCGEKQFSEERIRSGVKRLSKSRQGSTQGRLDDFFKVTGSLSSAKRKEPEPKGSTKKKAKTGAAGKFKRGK
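Recombinant FEN1 (10 nM) was preincubated with pin-transferred compounds for 15 min at room temperature, then flap DNA substrate (50 nM final) was added. Plates were read at 0 and 15 min, and normalized concentration–response data were fitted to a four-parameter Hill equation.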
RECQ1 inh-1: inhibitors of human RECQ1 DNA helicase | AID 2549 | RECQ1 DNA unwinding, red fluorescence kinetic read | Potency, µM (highest dose often 57.3 µM), inactives show top-dose activity, negative = inhibition, most hits filed as inhibitors | 0.54% of 240,000 active;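 note: potency is the fitted concentration of half-maximal effect; plate controls were vehicle for no effect and no enzyme for full effect; nearly all actives have a fitted effect of over 30% in size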
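50 nM RECQ1T1 preincubated 15 min with compound in Tris pH 8.0 buffer with MgCl2, DTT, Tween-20 and 2.5 ug/ml poly(dI-dC); started with 200 nM TAMRA/BHQ-2 forked duplex and 2 mM ATP. Unwinding read as fluorescence (525/598 nm), two reads 2 h apart.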
BLM inh: inhibitors of human Bloom syndrome helicase BLM; P54132; 0.2% of 350,000 active; recombinant BLM DNA unwinding, fluorescence dequenching; AID 2528; Potency, µM (top dose mostly 56.1 µM), without a hit: at the top dose activity change, negative = inhibition, usual class: inhibitors;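 note: potency is the fitted concentration of half-maximal effect; plate controls were vehicle for no effect and no enzyme for full effect; nearly all actives have a fitted effect of over 35% in size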
WRN helicase inh: inhibitors of human WRN helicase | Q14191 | WRN helicase unwinding, fluorescent forked duplex, kinetic | Potency, µM (doses to about 114 µM), for the others: top-dose activity change, negative = inhibition, usual class: inhibitors | 0.46% of 360,000 active | AID 651768; note: potency is the fitted concentration of half-maximal effect; nearly all actives have a fitted effect of over 55% in size
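WRN at 20 nM final preincubated with compound 15 min at room temperature; reaction started with 100 nM fluorophore/quencher forked duplex oligonucleotide and 2 mM ATP final. Unwinding followed kinetically by red fluorescence (ex 525, em 598 nm).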
PI5P4K alpha inh: inhibitors of human PI5P4K alpha; PI5P4Kalpha enzyme, ADP-Glo luminescence, 60 min; active compounds read low; max response, %; 1.2% of 330,000 active; AID 652105; active = max response of -50% or lower; inconclusive = between -30% and -50%; inactive = -30% or higher; note: value at the top dose of about 77 µM
Target sequence (P48426 whole entry, looked up): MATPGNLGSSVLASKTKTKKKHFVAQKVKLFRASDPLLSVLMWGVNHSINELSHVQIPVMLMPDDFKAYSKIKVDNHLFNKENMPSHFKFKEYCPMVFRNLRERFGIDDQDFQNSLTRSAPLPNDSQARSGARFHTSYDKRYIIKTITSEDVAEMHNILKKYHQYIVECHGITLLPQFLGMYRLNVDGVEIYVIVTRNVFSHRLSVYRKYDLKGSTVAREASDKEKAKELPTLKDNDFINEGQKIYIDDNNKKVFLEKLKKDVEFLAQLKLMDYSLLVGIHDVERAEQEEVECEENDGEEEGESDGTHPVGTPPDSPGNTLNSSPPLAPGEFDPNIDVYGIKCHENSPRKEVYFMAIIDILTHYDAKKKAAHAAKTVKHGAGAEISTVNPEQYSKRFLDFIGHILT
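Quantitative HTS of the MLSMR library against PI5P4Kalpha with substrate. ATP added last at 5 microM final; room temperature, 60 minutes. Remaining ATP depleted, ADP converted and read as luminescence.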
APEX1 inh: APE1 (human) endonuclease inhibition | P27695 | recombinant APE1, TAMRA/BHQ-2 abasic DNA cleavage fluorescence | Potency, µM (series often up to 65.8 µM), for the others: at the highest dose activity change, negative = inhibition, actives largely listed as inhibitors | 0.35% of 350,000 active;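 note: potency is the fitted concentration of half-maximal effect; plate controls were vehicle for no effect and reference inhibitor for full effect; nearly all actives have a fitted effect of over 55% in size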
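Enzyme (0.75 nM final) and test compound are incubated 15 min at room temperature before adding 50 nM quenched THF abasic-site duplex. Cleavage dequenches TAMRA, followed at 525/598 nm over three reads one minute apart.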
RECQ1 conf: confirmation of human RECQ1 helicase inhibitors | 28% of 610 active | RECQ1 helicase DNA unwinding, fluorescence | shares compounds with RECQ1 inh-1 | Potency, µM (titrated, usually from 229 µM), for inactives: at the top dose activity change, negative = inhibition, usual class: inhibitors; note: potency is the fitted concentration of half-maximal effect; nearly all actives have a fitted effect of over 45% in size
RECQ1 ADP FP: counter-screen for RECQ1 inhibitors: ADP displacement; shares compounds with RECQ1 inh-1; 27% of 530 active; AID 2711; Potency, µM (doses to about 228 µM), for inactives: top-dose activity change, negative = inhibition, actives largely listed as inhibitors; ADP fluorescence polarization displacement counterscreen; note: potency is the fitted concentration of half-maximal effect; nearly all actives have a fitted effect of over 45% in size
RECQ1 inh-2: RECQ1 helicase inhibition confirmed, round 2. shares compounds with RECQ1 inh-1. recombinant RECQ1 DNA unwinding, red fluorescence. Potency, µM (top dose mostly 119 µM), for inactives: at the highest dose activity, negative = inhibition, most hits filed as inhibitors. 15% of 1,100 active; note: potency is the fitted concentration of half-maximal effect; nearly all actives have a fitted effect of over 50% in size
* marks the source's active call; other numbers are inactive results; i = inactive; ? = inconclusive; . = not tested or not shown; ! = not confirmed by another sample; [ ] = remark or other dose. Unless noted, calls come from the whole dose curve; as a rule, active = well fitted curve in the direction sought with a large enough effect; inconclusive = small, poorly fitted or top-dose-only effect, or another doubt; inactive = no such curve, though single readings can be large; an effect the other way counts as inactive or inconclusive. Unless noted, % is set by controls: 0 for no effect and ±100 for the full control effect.

SMILES | FEN1 inh | RECQ1 inh-1 | BLM inh | WRN helicase inh | PI5P4K alpha inh | APEX1 inh | RECQ1 inh-2 | others
O=C(CSc1ccc(-c2ccco2)nn1)NCCc1ccccc1 | 16% | 40µM* | -26% | 1%[57.1 µM] | 2 | ? | -14%
COc1ccc(-n2c(=O)c(-c3ccc(F)cc3)nc3cnc(N4CCOCC4)nc32)cc1 | . | i | -5% | . | . | 1% | .
O=S(=O)(c1ccc(F)c(F)c1)N1CCCc2ccccc21 | -3% | . | -8% | 2% | 1 | -5% | .
c1ccc(Nc2nc(NCc3ccco3)nc3nccnc23)cc1 | 9% | . | . | . | . | . | .
Cc1ccc(OCc2cc(=O)n3c4c(sc3n2)CCCC4)c(C)c1 | 20% | . | 2% | . | . | . | .
CC(C)C[C@H](NC(=O)c1nc[nH]c1C(=O)NCCCCCNC(=O)OC(C)(C)C)C(=O)OCc1ccccc1 | -15% | ? | -16% | -8% | 7 | ? | -20%
CCOC(=O)c1ccc(NC(=O)CN2C(=O)c3cccnc3Sc3ccccc32)cc1 | -9% | . | -5% | . | . | . | .
O=C(Nn1c(-c2ccncc2)nc2ccccc2c1=O)c1ccc(Br)cc1 | 3% | -5% | -3% | -23% | -1 | -1% | .
COc1ccc2c(Sc3ccccc3)c(C(=O)NCCCN3CCCCC3)[nH]c2c1 | 11% | . | -8% | . | . | . | .
COc1cccc(CNC(=O)CN2C(=O)CCCc3ccccc32)c1OC | 14% | . | 1% | . | . | . | .
CC(=O)c1cc2c(cc1N(C(=O)Cn1nnc3ccccc31)C(C(=O)NCCC(C)C)c1cccnc1)OCO2 (configuration not stated) | -11% | 0% | -2% | 6% | 0 | -5% | . | RECQ1 conf=-3%;RECQ1 ADP FP=5%
CN1/C(=C\C(=S)NC(=O)c2ccccc2Cl)C(C)(C)c2ccccc21 | -16% | 25µM* | -4% | -17% | 2 | -5% | ?
CCCCCCCCCCCCCCCCCCOCC(COP(=O)([O-])OCC[N+](C)(C)C)OC (configuration not stated) | . | . | . | . | . | -2% | .
Oc1ccc(COC2CCCC2)c2cccnc12 | . | . | . | . | . | 8% | .
Cc1ccc(N2C(=O)CCSC23C(=O)N(Cc2ccc(F)cc2)c2ccccc23)cc1 (configuration not stated) | -15% | . | -7% | . | . | . | .
CC(C)(C)C1CCC(=NNc2nc3ccccc3[nH]2)CC1 (configuration not stated) | 1% | 23% | -2% | 5% | -14 | 16% | .
O=C1C=C(O)c2ccccc2C1=O | . | 2% | -3% | . | . | -7% | .
CCN1C(=O)C(CC(=O)Nc2ccc(F)cc2)N(CCc2ccc(OC)cc2)C1=S (configuration not stated) | -10% | 22µM* | -13% | -31% | 5 | -7% | -17%
CC1=C(C(=O)N2CCOCC2)C(c2cc(C)cs2)NC(=O)N1 (configuration not stated) | 9% | ? | -1% | -7% | 0 | ? | 79µM*
C=CN1CCCC1=O | . | -11% | 0% | . | . | 2% | .
C=CCn1c(SCC(=O)N2c3ccccc3Sc3ccccc32)nnc1-c1ccco1 | 0% | -2% | -7% | -3% | 2 | -1% | . | RECQ1 conf=-10%;RECQ1 ADP FP=11%
C[C@H](NC(=O)c1nc[nH]c1C(=O)N[C@@H](Cc1ccccc1)C(=O)OCc1ccccc1)c1ccccc1 | -24% | 40µM* | -15% | -6% | 4 | -7% | -24%
CN(C)c1ccc(/C=C2\C(=O)Nc3ccccc32)c2ccccc12 | . | -10% | -17% | . | . | -4% | .
COC(=O)[C@]12CCCCC=C1N(CCC1=CCCCC1)C(=O)[C@H](CC(=O)NCc1ccc(C)o1)C2 | . | . | . | -2% | ? | . | .
O=C1OC(c2ccc(Br)cc2)=N/C1=C\c1ccco1 | -1% | -4% | -2% | -21% | 3 | 18% | .
SMILES | FEN1 inh | RECQ1 inh-1 | BLM inh | WRN helicase inh | PI5P4K alpha inh | APEX1 inh | RECQ1 inh-2 | others
CCOC(=O)c1ccc(CC(=O)c2ccc(O)c(O)c2O)o1 | 14µM* | 1.4µM* | -6% | ? | ? | ? | . | RECQ1 conf=5%[114 µM];RECQ1 ADP FP=2%[91.9 µM]
COc1ccc(S(=O)(=O)NCc2ccc3c(c2)cc(C)n3C)cc1 | -27% | 32µM* | -13% | -18% | 0 | -11% | ?
O=C1ON=C(c2ccccc2)/C1=C/c1ccco1 | ? | ? | 2% | ? | -21 | ? | -25%
COc1ccc(NC(=O)CN(c2ccccc2)S(=O)(=O)N(C)C)cc1OC | 10% | ? | -2% | ? | . | ? | ?
COc1cc(/C=N/NC(N)=S)ccc1OCC(=O)Nc1ccc(C)c(C)c1 | -1% | -7% | -5% | -19% | -6 | 7% | .
CCC1=NN2C(=N)/C(=C\c3ccc(SCc4ccco4)o3)C(=O)N=C2S1 | -29% | 22µM* | ? | 50µM* | -52* | ? | -30%
CCCn1c(C)cc(/C=C(\C#N)C(=O)O)c1C | -9% | 0% | -3% | 3% | -16 | 3% | .
CC(=O)N1N=C(c2ccccc2)OC1c1ccc([N+](=O)[O-])s1 (configuration not stated) | ? | 35µM* | 5% | -9% | 3 | ? | ?
CCC1=Nc2cc(C(=O)NCc3ccco3)ccc2Sc2ccccc21 | -7% | 1% | -9% | -7% | -20 | 4% | .
O=C(COC(=O)c1ccc([N+](=O)[O-])o1)Nc1cccc2ccccc12 | ? | -21% | 0% | -5% | 4 | -5% | .
Oc1cc2c(cc1O)[C@@H]1c3ccc(O)c(O)c3OC[C@]1(O)C2 | . | 13µM* | -18% | . | . | 3.2µM* | ?
CCOC(=O)/C=C1\SCC(=O)N1CC(=O)Nc1ccc(OC)c(OC)c1 | -5% | i | -3% | -6% | 4 | -5% | .
